Assay outcomes (PubChem BioAssay)
Hits are enriched below; roughly 12% of the tested compounds scored in any of these assays.
L major viab: Leishmania major promastigote growth inhibition, primary screen. Leishmania major promastigotes, resazurin fluorescence viability. inhibition, % at 10 µM. hit rate 9% among 200,000; in the data active = inhibition above about 50%;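 also: promastigotes grown with compound for 44 hours at 28 °C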
WT yeast gro inh: growth inhibition of WT strain, primary screen, mitochondrial fusion inhibitor project, WT and mutant strains, chemical genetic; hit rate 2.1% among 190,000; inhibition, % at 10 µM; mitochondrial fusion phenotypic screen; in the data active = inhibition above about 58%; tested in S. cerevisiae
Ins promoter up: insulin promoter activators in MIN6 cells, imaging, high-content screening, mouse beta cells; AID 1625, 2009; z-score at 5 µM; hit rate 0.3% among 190,000; MIN6 insulin promoter-GFP reporter; hits give high values;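 active = z-score above 3 at 5 µM with at least 500 cells counted in the well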
KCC2 mod: KCC2 cotransporter modulators, thallium flux, primary screen, cell-based, HEK293 KCC2, FluoZin-2 fluorescence, MLSMR. Solute carrier family 12 member 5 (Homo sapiens), Q9H2X9. KCC2 cells, thallium flux FluoZin-2 fluorescence. B-score of Tl+ flux slope (higher = more flux/activation; lower = inhibition) at 10 µM. hit rate 2.2% among 190,000. AID 1456, 2008;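 active = thallium flux slope and its plate-corrected score both differing from the plate sample mean at a set confidence after two filtering rounds, in either direction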;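 also: slope of fluorescence scaled to starting intensity during 10 to 20 s after thallium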
ROMK primary: ROMK potassium channel modulators, primary screen, cell-based, thallium flux, MLSMR library; ATP-sensitive inward rectifier potassium channel 1 (Homo sapiens), P48048; Tet-inducible ROMK, thallium flux fluorescence; actives lie on both sides; B-score at 10 µM; hit rate 2% among 130,000; AID 1918, 2009;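 active = signal ratio slope over the read window, or its plate-corrected B-score, at least 3 SD from the plate mean, either direction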;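 also: B-score of the F/F0 ratio slope over 7 to 12 s after thallium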
Target sequence (P48048 whole entry, looked up): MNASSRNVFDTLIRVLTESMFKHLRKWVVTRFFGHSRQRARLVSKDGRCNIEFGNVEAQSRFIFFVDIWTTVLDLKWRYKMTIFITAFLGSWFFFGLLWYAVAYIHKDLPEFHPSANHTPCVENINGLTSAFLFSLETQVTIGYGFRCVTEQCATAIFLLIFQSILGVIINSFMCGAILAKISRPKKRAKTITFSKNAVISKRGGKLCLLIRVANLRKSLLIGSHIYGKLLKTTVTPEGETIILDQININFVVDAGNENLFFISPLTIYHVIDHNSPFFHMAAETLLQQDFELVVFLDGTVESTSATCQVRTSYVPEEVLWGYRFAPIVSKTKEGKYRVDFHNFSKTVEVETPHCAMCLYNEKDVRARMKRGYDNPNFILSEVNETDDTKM
Insulin prom inh: inhibitors of insulin promoter-driven GFP, primary screen, imaging, TRM-6 cells (human fetal islet line), eGFP reporter, cell count. inhibition, % at 2 µM. hit rate 0.9% among 130,000. reporter expression induced with tamoxifen;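 active = inhibition above the mean plus 3 SD, with well images judged a real hit on visual review, cut at about 60% in these data, passing the limit was not always enough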
L major 1uM: Leishmania major promastigote growth inhibition, confirmation, 1 µM repeat of primary hits | shares compounds with L major viab | L. major promastigote growth, resazurin fluorescence, 48 h | inhibition, % at 1 µM | hit rate 13% among 1,100;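 active = inhibition above about 50% in both repeat tests, limit read from the data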
The depositor's hits bear a star.

`CCC1(CC)Cc2ccccc2C(N)=C1C#N` gave L major viab 8, WT yeast gro inh -32 and Insulin prom inh 4.
`O=C(Nc1ccc2c(c1)OCO2)Nc1ccc2c(c1)OCO2` gave L major viab -5, WT yeast gro inh -5, Ins promoter up 0.06, KCC2 mod -0.041 and ROMK primary -0.44.
`Cc1ccccc1N=C1NC(=O)CS1` gave L major viab -1, WT yeast gro inh -11, Ins promoter up 0.12, KCC2 mod 0.36 and Insulin prom inh -15.
Screening O=Cc1sc([O-])nc1-[n+]1ccc2ccccc2c1 returned Ins promoter up -0.21, KCC2 mod 0.057 and ROMK primary -1.5.
Screening CCN1C(=O)C(CC(=O)Nc2ccc(Br)cc2)N(CCCc2ccccc2)C1=S (stereo not given) returned L major viab 92*, WT yeast gro inh 47, Ins promoter up -0.2, KCC2 mod -0.71, Insulin prom inh 23 and L major 1uM -7.
COCCCn1c(SCC(=O)NC(C)(C)C)nnc1-c1ccccc1 was read as L major viab -3, WT yeast gro inh 66*, Ins promoter up 0.06 and KCC2 mod -0.69.
For CC1C(=O)CC(c2ccc([N+](=O)[O-])cc2)NC1c1ccc([N+](=O)[O-])cc1 (stereo not given) the results were L major viab 5, WT yeast gro inh 15, Ins promoter up -1.3, KCC2 mod 0.23 and ROMK primary -0.0016.
CN(CC(=O)NCCc1ccc(S(N)(=O)=O)cc1)c1ccccc1 was read as L major viab -4, WT yeast gro inh 14, Ins promoter up 0.22, KCC2 mod 0.04 and ROMK primary 0.12.
Screening C=CCn1c(=N)n(CC(O)COc2ccccc2OC)c2ccccc21 (stereo not given) returned L major viab 39, WT yeast gro inh 11, Ins promoter up -1.2 and KCC2 mod -0.087.
`CCOC(=O)c1ccc(NC(=O)C2CCC(CNc3c(N4CCOCC4)c(=O)c3=O)CC2)cc1` (stereo not given) gave Ins promoter up 0.1, KCC2 mod 0.33 and ROMK primary -0.035.
`FC(F)(F)c1nc2ccccc2n2c(-c3c(Cl)cccc3Cl)nnc12` gave L major viab 57*, WT yeast gro inh -10, Insulin prom inh -111 and L major 1uM -5.
Screening CC(=O)Nc1nc2ccccc2n1CCOc1ccccc1 returned L major viab 35, WT yeast gro inh 7, Ins promoter up 0.48, KCC2 mod 0.37 and Insulin prom inh 3.
For Cc1ccc(-n2cc(CN3CCN(C(=O)c4ncn[nH]4)CC3)c(-c3ccc(F)cc3)n2)cc1 the results were Ins promoter up 0.5 and KCC2 mod 1.1.
`Cn1c(=O)n(CCc2ccccc2)c(=O)c2c1ncn2Cc1ccccc1` gave L major viab 6, WT yeast gro inh -3, Ins promoter up -2.7, KCC2 mod -0.76, ROMK primary -1.3 and Insulin prom inh 11.
Screening O=c1c(C=NCCN2CCNCC2)c(-c2ccccc2)[nH]n1-c1ccc([N+](=O)[O-])cc1 returned L major viab 101*, WT yeast gro inh 0, Ins promoter up 0.13, KCC2 mod 1.5, ROMK primary -1.8 and L major 1uM 28.
For CCC1CCCCN1S(=O)(=O)c1ccc(S(=O)(=O)N(Cc2ccccn2)CC2CCCO2)cc1 (stereo not given) the results were L major viab 17, WT yeast gro inh 20, Ins promoter up -0.56, KCC2 mod -1, ROMK primary -2.4 and Insulin prom inh 16.
Screening Cc1cc(C=O)c2c(c1)C=CC1(Oc3ccccc3C(=O)N1C)O2 (stereo not given) returned L major viab 100*, WT yeast gro inh -11, KCC2 mod -2.9, ROMK primary -0.81, Insulin prom inh -29 and L major 1uM -9.
`Cc1ccc(CSc2nnc(-c3cccs3)n2C)cc1` gave L major viab 4, WT yeast gro inh -3, Ins promoter up -0.58 and Insulin prom inh 34.
For Cc1nnc(Nc2ccccn2)c2ccccc12 the results were L major viab 70*, WT yeast gro inh 23, Ins promoter up -0.18, KCC2 mod 0.045, Insulin prom inh 19 and L major 1uM 90*.
For CC1(C)OC(=O)N(c2ccccc2)C12C=Cc1c(ccc3ccccc13)O2 (stereo not given) the results were L major viab 83*, WT yeast gro inh 78*, Ins promoter up 0.16, KCC2 mod -2, Insulin prom inh -69 and L major 1uM -12.
Cc1nn(C(C)(C)C)c(OC(=O)C2CCCC2)c1S(=O)(=O)c1ccccc1 was read as L major viab 62*, WT yeast gro inh -7, Ins promoter up -0.33, ROMK primary 1.1, Insulin prom inh -12 and L major 1uM 0.
Screening COc1ccc(C(=O)N(Cc2nc(-c3ccc(C)cc3)no2)C(C)C)cc1OC returned L major viab 1, WT yeast gro inh 16, Ins promoter up 0.46 and KCC2 mod -0.51.
`Cc1ccc(Cn2c(=O)oc3ccccc32)cc1` gave L major viab -6, WT yeast gro inh 0, Ins promoter up -0.61, KCC2 mod 0.089, ROMK primary 0.57 and Insulin prom inh 14.
Screening O=c1c(-c2ccc(F)cc2)[n+]([O-])c2ccccc2n1OCc1ccccn1 returned L major viab -7, WT yeast gro inh 16, Ins promoter up 0.77, KCC2 mod 0.07, ROMK primary 1.1 and Insulin prom inh -13.
`CC(=O)CSc1cc(-c2ccccc2)nc2ncnn12` gave Ins promoter up -0.21, KCC2 mod -0.069 and ROMK primary -1.1.
COCC(C)n1c(SCc2cc(C(=O)OC)c(C)o2)nc2ccccc2c1=O (stereo not given) was read as Ins promoter up -1.2 and KCC2 mod -1.9.
O=C(OCCCCN1C(=O)c2ccccc2C1=O)c1ccc(Br)o1 was read as L major viab 2, WT yeast gro inh -7, Ins promoter up -0.38, KCC2 mod -0.52 and Insulin prom inh 79*.
`CC(C)c1ccc(S(=O)(=O)c2ccc(NN)cc2)cc1` gave L major viab 97*, WT yeast gro inh 69*, Ins promoter up -0.69, KCC2 mod -0.87, ROMK primary -0.94, Insulin prom inh 25 and L major 1uM -4.
